“And” between values parts separate entries of the source, which are not always exact repeats. Equal values may be shown once. Records with an inconclusive call do not appear. The source made the active and inactive calls. Unless noted, the call rests on the fitted dose curve.

Test [1] addresses Peroxisome proliferator-activated receptor delta (Homo sapiens) (UniProt Q03181). Nature of the test: qHTS assay to identify small molecule agonists of the peroxisome proliferator-activated receptor delta (PPARd) signaling pathway (AID 743212).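 Further: HEK293H cells with PPARd UAS beta-lactamase reporter GeneBLAzer system.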 The method in brief:
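Beta-lactamase reporter read by fluorescence (LiveBLAzer B/G FRET, 2 h, room temperature). Test agents, in DMSO, incubated at 37 C with PPARd-bla HEK293H cells.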

A short description of test [2]: qHTS assay to identify small molecule antagonists of the peroxisome proliferator-activated receptor delta (PPARd) signaling pathway - cell viability counter screen (AID 743213; active means well fitted curve in the direction sought with a large enough effect in the repeat runs; an effect the other way counts as inactive or inconclusive; further: nearly all actives have a fitted effect of over 50% in size; further: potency means the concentration at half of the fitted maximal effect). Put shortly: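 HEK293H cells with the PPARd UAS-bla reporter, co-treated 17 h at 37 C with compounds and L165041 (300 nM final), were lysed with CellTiter-Glo. Luminescence indicated viable cell content.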

Test [3] in a line: qHTS assay to identify small molecule agonists of the farnesoid-X-receptor (FXR) signaling pathway - cell viability counter screen (AID 743218; active means well fitted curve in the direction sought with a large enough effect in the repeat runs; an effect the other way counts as inactive or inconclusive; further: nearly all actives have a fitted effect of over 45% in size; further: potency means the concentration at half of the fitted maximal effect). The method in brief:
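Readout: CellTiter-Glo luminescence, 30 min RT, multiplexed after the FXR-bla FRET reading. HEK 293T FXR-UAS-bla cells received compound 5 h post-plating and were incubated 16 h at 37 C.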

The nature of test [4]: qHTS assay to identify small molecule antagonists of the farnesoid-X-receptor (FXR) signaling pathway - cell viability counter screen (AID 743221; active means well fitted cell-killing curve with a large enough effect in the repeat runs, not every such curve was filed as active; further: nearly all actives have a fitted effect of over 50% in size; further: potency means the concentration at half of the fitted maximal effect). The method in brief: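 Quantitative HTS of the Tox21 10K library run in parallel with the beta-lactamase reporter read. HEK 293T cells carrying a UAS-driven bla reporter got compound and 50 uM CDCA (final) for 16 h; ATP-based luminescence followed.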

Test [5] addresses Vitamin D3 receptor (Homo sapiens) (UniProt P11473). Nature of the test: qHTS assay to identify small molecule antagonists of the vitamin D receptor (VDR) signaling pathway (AID 743223; active means well fitted inhibition curve with a large enough effect in the signal ratio in the repeat runs, not every such curve was filed as active; the % refers to the signal ratio; further: potency means the concentration at half of the fitted maximal effect). The method in brief: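 Fluorescence from LiveBLAzer B/G FRET substrate, read after 2 h at room temperature, reflects beta-lactamase reporter activity in VDR-bla cells treated 16 h at 37C with compounds and agonist 1alpha,25-dihydroxyvitamin D3 (3 nM final).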

The target is the same in test [6]. Put plainly: qHTS assay to identify small molecule agonists of the vitamin D receptor (VDR) signaling pathway (AID 743222). The method in brief:
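Following 4 h attachment at 37C, VDR-bla cells (2,000 per well) received DMSO-dissolved compounds or controls. After 16 h incubation, LiveBLAzer B/G FRET substrate was added and fluorescence read 2 h later at room temperature.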

The target of test [7] is Peroxisome proliferator-activated receptor delta (Homo sapiens) (UniProt Q03181). Nature of the test: qHTS assay to identify small molecule antagonists of the peroxisome proliferator-activated receptor delta (PPARd) signaling pathway (AID 743215; active means well fitted inhibition curve with a large enough effect in the signal ratio in the repeat runs, not every such curve was filed as active; the % refers to the signal ratio;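 further: cells stimulated with agonist L165041 at 300 nM final during compound exposure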; further: potency means the concentration at half of the fitted maximal effect). Put shortly:
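Fluorescence from cleaved LiveBLAzer B/G FRET substrate (2 h, room temperature) reports PPARd-driven beta-lactamase in HEK293H UAS-bla cells. Cells had been treated 17 h at 37 C with compound plus 300 nM final L165041.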

Test [8] deals with Bile acid receptor (Homo sapiens) (UniProt Q96RI1). Nature of the test: qHTS assay to identify small molecule antagonists of the farnesoid-X-receptor (FXR) signaling pathway (AID 743217; active means well fitted inhibition curve with a large enough effect in the signal ratio in the repeat runs, not every such curve was filed as active; the % refers to the signal ratio; further: potency means the concentration at half of the fitted maximal effect). Put shortly: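 FRET fluorescence after 2 h room-temperature LiveBLAzer loading gives the readout. Prior step: FXR-bla HEK 293T cells, seeded and incubated 5 h, received test compounds plus 50 uM final CDCA for 16 h at 37 °C.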

Test [9] shares this target. Put plainly: qHTS assay to identify small molecule agonists of the farnesoid-X-receptor (FXR) signaling pathway (AID 743220; active means well fitted activation curve with a large enough effect in the signal ratio in the repeat runs, not every such curve was filed as active; the % refers to the signal ratio). The method in brief: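 FXR-UAS-bla HEK 293T cells carrying a UAS-driven beta-lactamase reporter were plated for 5 h at 37C/5% CO2, then exposed to DMSO-dissolved Tox21 10K compounds for 16 h at 37C. A LiveBLAzer B/G FRET substrate was loaded for 2 h at room temperature before fluorescence reading.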

Sequence of Bile acid receptor (Homo sapiens) (Q96RI1 whole entry, looked up): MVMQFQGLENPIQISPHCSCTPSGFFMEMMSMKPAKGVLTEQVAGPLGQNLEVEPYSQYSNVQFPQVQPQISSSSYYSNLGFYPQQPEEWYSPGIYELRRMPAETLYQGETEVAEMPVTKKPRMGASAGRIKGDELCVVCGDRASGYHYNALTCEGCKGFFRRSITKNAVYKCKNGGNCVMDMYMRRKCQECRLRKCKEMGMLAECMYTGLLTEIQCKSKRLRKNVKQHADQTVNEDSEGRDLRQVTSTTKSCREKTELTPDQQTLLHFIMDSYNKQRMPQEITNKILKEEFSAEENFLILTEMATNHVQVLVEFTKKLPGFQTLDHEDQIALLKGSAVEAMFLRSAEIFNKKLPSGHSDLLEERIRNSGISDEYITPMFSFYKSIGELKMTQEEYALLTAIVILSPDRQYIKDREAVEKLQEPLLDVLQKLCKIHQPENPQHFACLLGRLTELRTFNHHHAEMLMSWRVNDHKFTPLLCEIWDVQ
Sequence of Peroxisome proliferator-activated receptor delta (Homo sapiens) (Q03181 whole entry, looked up): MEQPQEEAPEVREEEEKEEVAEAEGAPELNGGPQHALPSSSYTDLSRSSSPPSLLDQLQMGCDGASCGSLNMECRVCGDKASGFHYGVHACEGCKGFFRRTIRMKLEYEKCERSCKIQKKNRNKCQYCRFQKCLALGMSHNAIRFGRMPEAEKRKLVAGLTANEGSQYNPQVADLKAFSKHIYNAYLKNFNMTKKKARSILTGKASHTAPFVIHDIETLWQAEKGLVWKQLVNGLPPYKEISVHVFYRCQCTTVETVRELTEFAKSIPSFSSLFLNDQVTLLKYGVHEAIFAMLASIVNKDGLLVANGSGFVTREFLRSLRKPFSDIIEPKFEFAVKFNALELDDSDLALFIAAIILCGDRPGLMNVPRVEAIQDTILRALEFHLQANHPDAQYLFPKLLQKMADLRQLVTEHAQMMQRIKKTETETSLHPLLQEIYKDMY
Sequence of Vitamin D3 receptor (Homo sapiens) (P11473 whole entry, looked up): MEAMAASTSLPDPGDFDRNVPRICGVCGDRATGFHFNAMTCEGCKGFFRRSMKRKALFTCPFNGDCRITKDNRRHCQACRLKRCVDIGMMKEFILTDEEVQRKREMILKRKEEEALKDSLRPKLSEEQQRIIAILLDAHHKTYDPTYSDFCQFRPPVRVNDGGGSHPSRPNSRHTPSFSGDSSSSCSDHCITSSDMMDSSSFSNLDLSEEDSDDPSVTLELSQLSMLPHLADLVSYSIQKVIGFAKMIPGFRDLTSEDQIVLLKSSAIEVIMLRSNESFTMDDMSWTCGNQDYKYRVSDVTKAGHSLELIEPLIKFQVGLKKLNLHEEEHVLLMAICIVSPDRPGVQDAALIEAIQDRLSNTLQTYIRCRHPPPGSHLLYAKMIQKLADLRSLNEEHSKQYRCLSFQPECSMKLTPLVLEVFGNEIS

Take `CCC1(c2cnc[nH]2)Cc2ccccc2C1`: the call in test [1] was inactive. The Potency result in test [2], in [3], in test [4] and in [5] was “inactive” throughout.

Consider `CC(O)C#CC(C)O` (configuration not stated), for which the outcome in test [1] was inactive. Moreover, the Potency entry in test [3] and in [4] was “inactive” throughout.

With `C/C=C/C=N/NC(=O)c1ccncc1`, the molecule was classed as inactive in [1]. The Potency entry in test [3], in test [4] and in test [5] was “inactive” throughout.

Consider `CN(C)c1ccc(N=Nc2ccccc2C(=O)O)cc1`, for which the molecule was classed as inactive in [1]. For the same molecule, the Potency result in test [4] and in test [6] was “inactive” each time.

Consider `CCCCN(CCCC)CCC(O)c1cc2c(Cl)cc(Cl)cc2c2cc(C(F)(F)F)ccc12` (configuration not stated), for which the call in [1] was inactive. The Potency entry in [7], in [6] and in [5] was “inactive” in each case. In addition, the Potency in test [3] is 29.8 µM (active).

Take `C=CC(=O)OCC(O)COc1ccccc1` (configuration not stated): in test [1], the result was inactive. Also, in test [3], the Potency is 34.7 µM (active). Further, the Potency result in test [4] is “inactive”.

For the molecule `CCCCCCCC/C=C\CCCCCCCC(=O)NCc1ccc(O)c(OC)c1`, in test [1], the molecule was classed as inactive. Besides, the Potency was 18.8 µM (active) in [2], 29.8 µM (active) in test [8], 29.8 µM (active) in test [3] and 26.8 µM (active) in test [5]. The Potency entry in test [6] was “inactive”.

As for `Cc1occc1SSc1ccoc1C`, in [1], the molecule was called inactive. Also, the Potency entry in [8], in test [3], in test [4] and in [5] was “inactive” each time.

Turning to `CSc1ccc2c(c1)N(CCC1CCCCN1C)c1ccccc1S2` (configuration not stated), in test [1], the call was inactive. Also, the Potency in test [7] was 26.6 µM (active); in test [3] it was 21.8 µM (active) and 16.8 µM (active); in test [4] it was 38.7 µM (active) and 29.8 µM (active). In test [6], the Potency entry was “inactive”.

For `O=S(=O)(O)CCCN1CCOCC1`, the result in test [1] was inactive. Besides, the Potency result in [2], in test [3], in test [4], in [6] and in [5] was “inactive” in each case.

Regarding `CCCCCCC(C)OC(=O)COc1nc(F)c(Cl)c(N)c1Cl` (configuration not stated), the result in test [1] was inactive. Moreover, the Potency entry in test [7], in test [3] and in test [6] was “inactive” throughout.

As to `CC1CCCCN1CCCOC(=O)c1ccc(OC2CCCCC2)cc1` (configuration not stated), in test [1], the outcome was inactive. Moreover, the Potency result in [7], in [8], in test [4], in test [6] and in test [5] was “inactive” in each case.

For `O=C1Nc2ccc(Cl)cc2[C@@](C#CC2CC2)(C(F)(F)F)O1`, in test [1], the molecule was classed as inactive. In addition, the Potency entry in [7], in test [3], in test [6] and in test [5] was “inactive” throughout.

Turning to `CCCCCCC(C)Nc1ccc(Nc2ccccc2)cc1` (configuration not stated), the molecule was called inactive in test [1]. The Potency in test [7] and in test [4] was 49 µM (active) throughout.

As for `Brc1ccccc1-c1ccccc1`, in test [1], the call was inactive. For the same molecule, the Potency result in test [4] and in test [6] was “inactive” each time.

With `CCCCCCCC/C=C/CCCOC(C)=O`, the outcome in test [1] was inactive. The Potency result in test [8], in [3], in [9], in [6] and in test [5] was “inactive” each time.

With `COC(=O)[C@]1(C)CCC[C@@]2(C)[C@H]1CC=C1C=C(C(C)C)CC[C@@H]12`, the Potency entry in test [2], in [8], in test [6] and in [5] was “inactive” each time.

In the case of `CCCCCCCCCCCCCCNCCO`, the result in test [1] was inactive. Moreover, the Potency result in [7], in test [3], in test [4], in [6] and in test [5] was “inactive” throughout.

Turning to `C/C=C/C(=O)Oc1c(CCCCCC(C)C)cc([N+](=O)[O-])cc1[N+](=O)[O-]`, the figures for the Potency in test [2], in [8] and in test [4] were 24.5 µM (active), 24.5 µM (active) and 43.6 µM (active), respectively.

For `Cc1ccc2ccc3cccc4ccc1c2c34`, in test [1], the result was inactive. In addition, the Potency entry in test [7], in test [3] and in test [4] was “inactive” each time.

As to `CC(C)N=C(N)/N=C(\N)Nc1ccc(Cl)cc1`, the outcome in test [1] was inactive. For the same molecule, the Potency entry in test [8], in test [9] and in test [6] was “inactive” in each case.

As to `Nc1ncnc2c1ncn2[C@@H]1O[C@H](COP(=O)(O)O)[C@@H](O)[C@H]1O`, the result in test [1] was inactive. Further, the Potency result in [7], in test [6] and in test [5] was “inactive” in each case.

For `CC(C)(c1cc(Br)c(OCCO)c(Br)c1)c1cc(Br)c(OCCO)c(Br)c1`, the Potency is 42.7 µM (active) in test [2] and 19.1 µM (active) in test [3].

Take `CC(=O)Oc1ccc(C2(c3ccc(OC(C)=O)cc3)Oc3ccccc3NC2=O)cc1`: in test [1], the call was inactive. In test [4], the Potency result was “inactive”.

As to `CCc1ccc(O)c(C(C)(C)C)c1`, the result in test [1] was inactive. The Potency entry in test [3], in [4] and in test [6] was “inactive” in each case.

With `CCCCCCCCCCCCCOP(=O)(O)O`, the call in test [1] was inactive. For the same molecule, the Potency entry in test [7], in test [3], in test [4] and in [6] was “inactive” each time.

In the case of `Clc1ccc(C(Cn2ccnc2)OCc2c(Cl)cccc2Cl)c(Cl)c1` (configuration not stated), the Potency in test [8] is 21.1 µM (active).

On to `Cc1c(C)n(Cc2ccccc2)c2ccc(C(=O)OCCN(C)C)cc12`, for which the Potency result in [8] is “inactive”.

For the origin of these results see PubChem BioAssay (Tox21).
